# Shown are actives, neighbours in structure and some others; about 10% of the full set was active somewhere.
# G9a block: qHTS Assay for Inhibitors of Histone Lysine Methyltransferase G9a. AID 504332, 2011. G9a H3K9 monomethylation, AlphaScreen, 2 h. Potency, µM (titrated, usually from 102 µM), without a hit: at the top dose activity, negative = inhibition, most hits filed as inhibitors. hit rate 8.8% among 350,000; further: potency means the concentration at half of the fitted maximal effect; on the % scale 0 is the no-effect control and ±100 the full control effect; nearly all actives have a fitted effect of over 75% in size
#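 Enzyme 20 nM + cpd, 15 min RT; add b-H3K9 pep 500 nM / SAM 20 uM; 2 h RT; anti-H3K9me1 Ab 0.5 ug/mL + SA donor / anti-rabbit acceptor beads 20 ug/mL each, 10 min; AlphaScreen read.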
# BAZ2B inh: qHTS Assay for Inhibitors of BAZ2B. Bromodomain adjacent to zinc finger domain protein 2B (Homo sapiens), Q9UIF8. AlphaScreen BAZ2B-H3K14Ac peptide displacement. Potency, µM (doses to about 114 µM), inactives show at the top dose activity change, negative = inhibition, hits mostly inhibitors. hit rate 4.4% among 360,000; further: potency means the concentration at half of the fitted maximal effect; on the % scale 0 is the no-effect control and ±100 the full control effect; nearly all actives have a fitted effect of over 60% in size
#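 AlphaScreen displacement of biotin-H3(5-23)K14Ac peptide (50 nM final) from BAZ2B (50 nM final) in PBS pH 7.4, 0.01% Tween-20; complex preformed 30 min RT, then compounds (top 110 uM) 30 min RT, beads 20 min dark.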
# HP1b chromo inh: HTS for Inhibitors of HP1-beta Chromodomain Interactions with Methylated Histone Tails; Potency, µM (highest dose often 114 µM), without a hit: top-dose activity change, negative = inhibition, most hits filed as inhibitors; AID 540317, 2011; AlphaScreen HP1-beta / biotin-H3K9me3 peptide binding; Chromobox protein homolog 1 (Homo sapiens), P83916; hit rate 0.56% among 390,000; further: potency means the concentration at half of the fitted maximal effect; nearly all actives have a fitted effect of over 70% in size
#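 HP1-beta protein (50 nM final) preincubated 30 min at room temperature with biotinylated H3(1-18)K9me3 peptide (50 nM) in PBS pH 7.4, 0.01% Tween-20, then compound added for 30 min. AlphaScreen streptavidin donor/nickel chelate acceptor beads (10 ug/mL final), 30 min dark, luminescence read.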
# CtBP-E1A inh: qHTS Assay for Inhibitors of the CtBP/E1A Interaction. activity change, % (no concentration beside the values). AlphaScreen GST-E1A/His-CtBP binding, 1536-well; active compounds read low. CtBP / adenovirus E1A interaction (AlphaScreen). AID 651724, 2012. hit rate 0.49% among 340,000; in the data active means activity change below about -65%; inconclusive means mostly about -30% to -63%; further: on the % scale 0 is the no-effect control and ±100 the full control effect
#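 GST-E1A and His-tagged CtBP (125 nM each as 5X stock) were preincubated with pin-transferred compound for 2 h at 37 °C in the dark, then glutathione donor and nickel acceptor beads were added for 1 h before AlphaScreen reading.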
# Six1-Eya2 blk: qHTS Assay for Inhibitors of the Six1/Eya2 Interaction | Homeobox protein SIX1 (Homo sapiens) + Protein phosphatase EYA2 (Homo sapiens), … | AlphaScreen GST-Six1/His-Eya2 binding, biochemical; active compounds read low | activity change, % (concentration not given with the values) | hit rate 0.56% among 360,000 | AID 651725, 2012; in the data active means activity change below about -65%; inconclusive means mostly about -30% to -63%; further: on the % scale 0 is the no-effect control and ±100 the full control effect
# Target sequence (O00167 whole entry, looked up): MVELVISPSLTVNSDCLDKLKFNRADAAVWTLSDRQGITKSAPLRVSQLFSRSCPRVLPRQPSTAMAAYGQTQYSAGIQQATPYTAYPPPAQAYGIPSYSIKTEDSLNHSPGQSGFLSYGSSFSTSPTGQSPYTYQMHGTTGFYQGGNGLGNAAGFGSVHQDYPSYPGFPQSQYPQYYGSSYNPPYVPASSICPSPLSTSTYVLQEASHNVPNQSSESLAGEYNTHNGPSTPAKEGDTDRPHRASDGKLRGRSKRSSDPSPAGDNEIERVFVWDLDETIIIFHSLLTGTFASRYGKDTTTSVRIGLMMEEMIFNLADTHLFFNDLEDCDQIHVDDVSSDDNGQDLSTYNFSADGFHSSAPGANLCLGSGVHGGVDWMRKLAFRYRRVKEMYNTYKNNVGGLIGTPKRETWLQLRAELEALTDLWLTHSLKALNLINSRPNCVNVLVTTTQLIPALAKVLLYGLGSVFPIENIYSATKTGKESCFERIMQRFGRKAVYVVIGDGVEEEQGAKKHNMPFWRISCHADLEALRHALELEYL
# Target sequence (Q15475 whole entry, looked up): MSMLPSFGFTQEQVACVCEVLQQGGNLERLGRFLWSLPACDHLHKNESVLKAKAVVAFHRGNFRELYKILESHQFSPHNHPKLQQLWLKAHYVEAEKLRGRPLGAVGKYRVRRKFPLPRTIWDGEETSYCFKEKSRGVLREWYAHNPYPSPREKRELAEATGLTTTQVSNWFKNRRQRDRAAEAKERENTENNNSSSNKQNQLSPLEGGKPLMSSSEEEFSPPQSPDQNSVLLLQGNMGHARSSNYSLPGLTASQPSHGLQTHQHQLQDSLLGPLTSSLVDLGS
#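 AlphaScreen with GST-Six1 and His-Eya2 (5X mix: 250 nM and 500 nM), glutathione donor and nickel acceptor beads; buffer 50 mM Tris pH 8.0, 300 mM NaCl, 1 mM TCEP; 1 h at 37 C in the dark.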
# JMJD2A Tudor inh: qHTS Assay for Inhibitors of JMJD2A-Tudor Domain. hit rate 4.4% among 390,000. Lysine-specific demethylase 4A (Homo sapiens), O75164. Potency, µM (doses to about 114 µM), for the others: top-dose activity change, negative = inhibition, hits mostly inhibitors. AlphaScreen JMJD2A-Tudor / H3K4me3 peptide binding. AID 504339, 2011; further: potency means the concentration at half of the fitted maximal effect; on the % scale 0 is the no-effect control and ±100 the full control effect; nearly all actives have a fitted effect of over 50% in size
# Active calls of the source: *; ? = inconclusive; nt = no result shown; ! = not confirmed by another sample; [ ] = remark or other dose. Unless noted, the call rests on the fitted dose curve; in most records, active means well fitted inhibition curve with a large enough effect; inconclusive means small, poorly fitted or top-dose-only effect; inactive means no such curve, though single readings can be large or run the other way.
SMILES,G9a block,BAZ2B inh,HP1b chromo inh,CtBP-E1A inh,Six1-Eya2 blk,JMJD2A Tudor inh
Cc1ccc2[nH]c3c(c2c1)CCCC3=O,-50.8%[12.7 µM],?,20.6%,0.0,-3.5,5.0%
S=C1NNC2(CC3CC2C2CCCC32)NN1 (centres undefined),1.78µM*,-23.1%,-5.4%,nt,-0.1,?
CCOc1ncccc1C(=O)OCC(=O)c1c(N)n(C)c(=O)n(C)c1=O,20.4%,15.6%,-2.0%,-2.8,-11.4,-5.4%
CCOC(=O)c1cnc2c(C(=O)OCC)cnn2c1N,nt,0.5%,-7.0%,-0.8,-14.4,-6.1%
COc1ccc2ccc(=O)oc2c1CC(=O)C(C)C,nt,nt,25.4%,0.9,0.6,-6.8%
COc1cccc(/C=C2/SC(=S)N(CCC(=O)N3CCOCC3)C2=O)c1,?,0.8%,-5.1%,14.7,-9.5,56.2µM*
CCCSc1nc(O)c(C(c2ccc(OC)c(O)c2)c2c(O)nc(SCCC)n(C)c2=O)c(=O)n1C,10µM*,-8.3%,13.8%,8.3,-5.5,-10.1%
COc1ccc(NC(=O)C(CC(C)C)NC(=O)C2CCC(C)CC2)c(OC)c1 (centres undefined),?,-36.8%,5.0%,0.0,-17.4,-22.2%
CCOc1ccc(NC(=O)c2oc(=O)c3ccccc3c2-c2ccc(C)cc2)cc1,-8.7%[59 µM],-17.0%,37.2%,nt,nt,-12.8%
O=C(Oc1cccc(/C=N/NC(=O)c2ccccn2)c1)c1ccc([N+](=O)[O-])cc1,59.5%,-25.5%,21.0%,-1.5,-5.6,?
COc1ccc(/C=N/Nc2nnc(C)n2N)cc1OC(C)=O,44.7µM*,-24.7%,23.3%,-5.0,2.9,-11.5%
COc1ccc(C(CC(=O)N2CCCCC2)c2c(OC)cc(OC)c3c(-c4ccccc4)cc(=O)oc23)cc1 (centres undefined),-2.5%[12.7 µM],44.7µM*,-16.7%,nt,-10.2,50.1µM*
CN(C)/C=N/c1sc2c(c1C(N)=O)CCCC2,-9.9%,?,8.5%,-0.8,-12.9,-15.0%
CCCCn1nc(C(=O)N(C)CC(=O)Nc2cccc(F)c2)c2ccccc2c1=O,35.5µM*,5.3%,35.8%,18.7,-3.6,-2.1%
COc1ccc(OC)c2sc(N(CCN(C)C)C(=O)c3cc(Cl)sc3Cl)nc12,?,nt,?,-22.6,-19.5,?
CCN(c1cccc(C)c1)C(C(=O)Nc1ccc(OC)cc1)c1cc2c(cc1[N+](=O)[O-])OCO2 (centres undefined),?,?,?,6.3,?,?
C[C@H](NS(=O)(=O)c1ccc2c(c1)OCCCO2)C(=O)N1CCN(c2ccc(F)cc2)CC1,-6.8%[2.33 µM],3.7%,26.0%,4.8,-3.2,-26.5%
O=C(Nc1ccccc1)c1cc(C2COCCN2C(=O)C2CC2)on1 (centres undefined),nt,nt,nt,4.0,9.3,nt
CCN(CC)C(=O)CSc1nnc(-c2ccccc2)n1-c1ccccc1,28.2µM*,4.7%,59.5%,-0.9,-0.3,50.1µM*
Cc1ccc2ccc(C(Nc3ccccc3)c3ccc(F)cc3)c(O)c2n1 (centres undefined),nt,nt,nt,-19.3,-11.0,nt
Cc1ccc2nc(SCC(=O)Nc3ccc(C)c([N+](=O)[O-])c3)[nH]c2c1,11.2µM*,?,1.0%,-7.3,0.2,-24.8%
COc1ccccc1Nc1nc(-c2sc(NC(=O)C(C)(C)C)nc2C)cs1,?,?,-28.6%,-13.0,-13.1,63.1µM*
O=C(CNS(=O)(=O)c1cccc2nsnc12)NC1CCCCC1,2.0%[2.33 µM],14.8%,21.2%,4.0,2.1,-10.0%
COc1ccc(C(=O)c2cc([N+](=O)[O-])ccc2N2CCCC2)cc1,?,?,?,5.7,-1.0,-32.5%
Cc1ccccc1C(=O)NCCN1CCC(n2c(=O)[nH]c3ccccc32)CC1,nt,nt,nt,-1.3,-0.5,nt
SMILES,G9a block,BAZ2B inh,HP1b chromo inh,CtBP-E1A inh,Six1-Eya2 blk,JMJD2A Tudor inh
CCCN1CNc2c(c(=O)[nH]c(=S)n2CCc2cccc(C)c2C)C1,nt,nt,30.7%,nt,nt,-7.5%
CC1=NN(c2ccc(C(=O)O)cc2)C(=O)/C1=C/c1ccc(-c2ccccc2F)o1,7.94µM*,?,nt,nt,nt,nt
Cc1cccc(C)c1NC(=O)CSc1cc(C(=O)c2nccn2C)c2ccccc2n1,23.1%[59 µM],1.0%,37.4%,0.9,-20.2,1.0%
Cc1sc2nc(CSC(C)C(=O)Nc3ccccn3)[nH]c(=O)c2c1C (centres undefined),7.94µM*,6.5%,19.5%,5.1,3.0,-8.1%
COc1ccc2sc(N(CCN(C)C)C(=O)c3ccc4ccccc4c3)nc2c1,39.8µM*,?,-13.8%[57 µM],nt,-6.8,39.8µM*
CCOc1cc(N2CCOCC2)c(OCC)cc1NC(=O)Cc1cccc2ccccc12,3.55µM*,22.4µM*,-16.8%,?,?,?
COc1ccccc1NC(=O)Cn1c(=O)c(CNc2ccc(C)cc2)cc2cc3c(cc21)OCCO3,?,?,-12.5%,nt,nt,?
CC1CCC2(CC1)NC(=O)N(CC(=O)N1CCN(S(=O)(=O)c3ccccc3)CC1)C2=O (centres undefined),-3.9%,2.3%,33.3%,-21.6,1.2,-7.8%
CN(C)c1ccc(NC(=O)COC(=O)c2cc(=O)c3ccccc3o2)cc1,10µM*,-30.9%,38.2%,-8.7,-5.7,-14.6%
O=C(Nc1nnc(S(=O)(=O)N2CCCCCC2)s1)c1ccc(Br)cc1,14.1µM*!,-38.8%,?,-9.2,3.7,?
CC(=O)Nc1ccc(S(=O)(=O)N2CCCc3ccccc32)cc1,0.0%[12.7 µM],1.4%,22.0%,5.9,2.5,-16.0%
CN(C)c1ccc(N=Nc2ccc3ncccc3c2)cc1,nt,nt,?,-29.0,?,3.16µM*
Cc1cc(S(=O)(=O)N2CCN(c3ccc(F)cc3)CC2)ccc1-n1cnnn1,4.2%,-21.0%,?,6.2,-4.2,?
COc1ccc(C(CC(=O)N2CCCC2)c2c(OC)cc(OC)c3c(-c4ccccc4)cc(=O)oc23)cc1 (centres undefined),14.3%[12.7 µM],56.2µM*,-15.6%,-0.4,-14.0,50.1µM*
Cc1ccc(/C=C2\C(=N)N3N=C(CC(=O)N4CCCCC4)SC3=NC2=O)cc1,13.7%,-15.3%[57.1 µM],30.6%,-14.0,1.9,-23.6%
CCOc1ccccc1/C=N/Nc1ccccc1[N+](=O)[O-],?,?,-29.6%,-8.9,-23.0,?
